Screening results: PubChem BioAssay, National Center for Advancing Translational Sciences (NCATS)
Giardia killer – Small Molecules that selectively kill Giardia lamblia: qHTS | Giardia lamblia trophozoite viability | activity change, % at 7.66 µM, hits read low | actives 0.15% (n = 340,000); in the data active means activity change below about -80%; inconclusive means between about -30% and that limit;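 further: parasites exposed to compound for two days anaerobically before the ATP read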
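Anaerobic 48 hrs incubation at 37 deg C of 100 trophozoites/well with test compounds; ATPLite 1-Step luminescence, 15-30 min RT, reports cellular ATP as viability.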
uPA generation – qHTS for Inhibitors of Cell Surface uPA Generation; cell surface uPA generation assay, qHTS; Potency, µM (highest dose often 38.3 µM), hits mostly inhibitors; actives 0.31% (n = 330,000); AID 540303, 2011; active means well fitted inhibition curve with a large enough effect; inconclusive means small, poorly fitted or top-dose-only effect; inactive means no such curve, though single readings can be large or run the other way; tested in mouse RAW 264.7 cells; further: nearly all actives have a fitted effect of over 55% in size
ATXN2 expr inh – Primary qHTS for Inhibitors of ATXN expression; HEK-293 ATXN2-luciferase reporter, luminescence, 24 h; Potency, µM (top dose mostly 57 µM), most hits filed as inhibitors; actives 0.72% (n = 360,000); AID 1745845, 2022; further: nearly all actives have a fitted effect of over 55% in size
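qHTS (up to 57 uM final) was run with 24 h compound exposure of reporter cells at 37 °C. Each well was multiplexed: SteadyGlo luminescence measured ATXN2-luciferase expression after a fluorogenic Gly-Phe-AFC viability readout (25 uM final).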
ATXN viability – Viability Counterscreen for Primary qHTS for Inhibitors of ATXN expression; S2 cells (HEK-293 line with an ATXN2-luciferase reporter) viability, CellTiter-Fluor protease fluorescence, 24 h; Potency, µM (titrated, usually from 56.7 µM), actives largely listed as cytotoxic; actives 0.49% (n = 400,000); further: nearly all actives have a fitted effect of over 40% in size
TGFb inhibitor – qHTS for Inhibitors of TGF-b; actives 1.2% (n = 410,000); Potency, µM (doses to about 46.1 µM), most hits filed as inhibitors; HepG2 CAGA-GFP TGF-b/SMAD3 reporter, GFP fluorescence, 18 h; TGF-beta stimulated, 500 pg/mL final; AID 588855, 2011; further: nearly all actives have a fitted effect of over 65% in size
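Read-out: total well GFP (ex488/em500-530) summed from mean per-cell fluorescence. Cells: HEPG2 CAGA-GFP, 1% FBS DMEM, 18 h at 37 degrees C with 500 pg/mL final TGF-beta. Unstimulated wells served as the full-inhibition control; stimulated DMSO wells = 0%.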
HepG2 tox – qHTS for Inhibitors of TGF-b: Cytotox Counterscreen; AID 588856, 2011; Potency, µM (highest dose often 46.1 µM), most hits filed as cytotoxic; actives 0.76% (n = 410,000); HepG2 CAGA-GFP viability, ATP luminescence, 18 h
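CellTiter-Glo luminescence gave cytotoxicity after 18 hours at 37 degrees C. The cells were HepG2 CAGA-GFP in 1% FBS DMEM, stimulated with 500 pg/mL TGF-beta after compound addition. %Activity was normalised to no-cell wells (complete cell-killing) and DMSO (no toxicity), and curves were fitted and classified.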
Numbers stand for hits. Most compounds without a hit are left out; they make up all but 2.6% or so of the library. Unless noted, the call rests on the fitted dose curve; in most records, active means well fitted curve in the direction sought with a large enough effect; inconclusive means small, poorly fitted or top-dose-only effect, or another doubt; inactive means no such curve, though single readings can be large; an effect the other way counts as inactive or inconclusive.

`NC(=O)SCC(=O)Nc1ccc(Cl)c(Cl)c1` gave Giardia killer inactive, uPA generation inactive, ATXN2 expr inh inconclusive, ATXN viability inactive, TGFb inhibitor 13µM and HepG2 tox inactive.
`Cc1ccc(-c2csc3ncnc(Sc4nnnn4C4CC4)c23)cc1` gave TGFb inhibitor inactive and HepG2 tox inactive.
`Cc1c(CN(C)C(=O)c2cc(-c3ccccc3)nc3ccc(Br)cc23)cnn1C` gave ATXN2 expr inh 22µM, ATXN viability inconclusive, TGFb inhibitor inactive and HepG2 tox inactive.
NNC(=O)CSc1cccc2cccnc12 was read as Giardia killer inactive, uPA generation inactive, ATXN2 expr inh inactive, ATXN viability inactive, TGFb inhibitor inactive and HepG2 tox inactive.
`O=C1NCCN1CCNc1nc(NCC2CC2)nc2cc(-c3ccccc3)sc12` gave ATXN2 expr inh inactive, ATXN viability inconclusive, TGFb inhibitor inactive and HepG2 tox inactive.
`CCO[C@@H]1OC(C(=O)NCc2nc3ccccc3[nH]2)=C[C@H](C2CC2)[C@H]1CCCO` gave Giardia killer inactive, uPA generation 4.5µM, ATXN2 expr inh inactive, ATXN viability inconclusive, TGFb inhibitor inactive and HepG2 tox inactive.
For O=C(Nc1ccc2nc(-c3ccccc3)[nH]c2c1)c1ccco1 the results were Giardia killer inactive, uPA generation inactive, ATXN2 expr inh inactive, ATXN viability inactive, TGFb inhibitor inactive and HepG2 tox inactive.
Screening O=C(c1cnn(-c2nccc(-c3ccco3)n2)c1C1CC1)N1CCCCC1c1cccnc1 (stereo not drawn) returned ATXN viability inactive.
For CCOC(=O)C(=Cc1ccc(OCc2ccc([N+](=O)[O-])cc2)c(OC)c1)C(=O)OCC the results were Giardia killer inactive, uPA generation inactive, ATXN2 expr inh inconclusive, ATXN viability 22.4µM, TGFb inhibitor inconclusive and HepG2 tox inactive.
C/C(=N\NC(=O)C12CCC(C)(C(=O)O1)C2(C)C)c1ccccc1O (stereo not drawn) was read as Giardia killer inactive, uPA generation inactive, ATXN2 expr inh 28µM, ATXN viability inactive, TGFb inhibitor inconclusive and HepG2 tox inactive.
COc1ccc(OC)c(CCNC(=O)c2cnn(-c3ccccc3Cl)c2C2CCN(C(=O)OC(C)(C)C)CC2)c1 was read as TGFb inhibitor 10µM and HepG2 tox inactive.
For Cc1cc(F)ccc1S(=O)(=O)Nc1ccc2oc3c(c2c1)CC(C)CC3 (stereo not drawn) the results were ATXN2 expr inh inconclusive, ATXN viability 32µM, TGFb inhibitor inconclusive and HepG2 tox inactive.
`CCC(=O)Nc1cccc(-c2ccc(N3CCC(C)CC3)nn2)c1` gave Giardia killer -85, uPA generation inconclusive, ATXN viability inactive, TGFb inhibitor inactive and HepG2 tox inactive.
For COc1ccc(NC(=O)C2CCCN(C(=O)c3cnn(-c4ccc(F)cc4)c3-n3cccc3)C2)cc1 (stereo not drawn) the results were ATXN2 expr inh inactive, ATXN viability inconclusive, TGFb inhibitor inactive and HepG2 tox inactive.
For CC(C)(C)OC(=O)N(Cc1ccccc1)Cc1ccccc1OCc1ccc(NC(=O)C2CCC2)cc1 the results were Giardia killer inactive, uPA generation inconclusive, ATXN2 expr inh inactive, ATXN viability inactive, TGFb inhibitor inactive and HepG2 tox inactive.
Screening Cc1[nH]c2ccccc2c1C(=O)COC(=O)c1ccccc1SCC(=O)N1CCCC1 returned TGFb inhibitor inactive and HepG2 tox inactive.
O=C1/C(=C/c2cccnc2)CCc2c1[nH]c1ccccc21 was read as Giardia killer inactive, uPA generation inactive, ATXN2 expr inh inactive, ATXN viability inactive, TGFb inhibitor inactive and HepG2 tox inactive.
For Cc1ccccc1C(=O)Nc1ccc2nc(Nc3cccc(C(F)(F)F)c3)cc(C)c2c1 the results were ATXN2 expr inh inconclusive, ATXN viability inactive, TGFb inhibitor 14µM and HepG2 tox inactive.
`CCOc1cc(/C=C2/C(=O)ON=C2C)ccc1OCc1ccccc1F` gave Giardia killer inactive, uPA generation inactive, ATXN2 expr inh inconclusive, ATXN viability inconclusive, TGFb inhibitor inconclusive and HepG2 tox 15.8µM.
`COc1ccc(NC(C)=O)c(C)c1` gave Giardia killer inactive, uPA generation inactive, ATXN2 expr inh inactive, ATXN viability inactive, TGFb inhibitor inactive and HepG2 tox inactive.
Screening COCc1c(C(=O)NC2CCCCC2)cnn1-c1nccc(-c2cc(C)sc2C)n1 returned ATXN viability inactive.
O=C1c2ccccc2C(=O)c2[nH]c(=O)[nH]c21 was read as Giardia killer inconclusive, uPA generation inactive, ATXN2 expr inh inconclusive, TGFb inhibitor 1µM and HepG2 tox 1.4µM.
For O=C(C[C@H]1C[C@H](C(=O)N2CCOCC2)[C@@]2(CCC3CCCC3)c3[nH]c4cc(-c5ccco5)ccc4c3CCN2C1=O)NCC12CC3CC(CC(C3)C1)C2 the results were Giardia killer inactive, uPA generation inactive, ATXN2 expr inh inactive, ATXN viability inactive, TGFb inhibitor inconclusive and HepG2 tox inactive.
`O=C(NCCN1CCOCC1)c1ccc2c(c1)N(Cc1ccccc1F)C(=O)c1ccccc1S2` gave Giardia killer inactive, uPA generation inactive, ATXN2 expr inh inactive, ATXN viability inactive, TGFb inhibitor inactive and HepG2 tox inactive.
Screening CN(C)CCN1C(=O)c2cccc3cc([N+](=O)[O-])cc(c23)C1=O returned Giardia killer inactive, uPA generation inactive, ATXN2 expr inh inconclusive, ATXN viability inconclusive, TGFb inhibitor 6.31µM and HepG2 tox inactive.
Screening COC(=O)/C(=C\c1cc(OC)c(OC)c(OC)c1)c1nc2ccccc2[nH]1 returned Giardia killer inactive, ATXN2 expr inh inactive, ATXN viability inactive, TGFb inhibitor inactive and HepG2 tox inactive.
Screening CCCC(=O)Nc1ccc2c(c1)nc(CN1CCN(C(=O)OCC)CC1)n2CC returned Giardia killer inactive, uPA generation 3.55µM, ATXN2 expr inh inactive, ATXN viability inactive, TGFb inhibitor inactive and HepG2 tox inactive.
For COc1ccccc1NC(=O)CN1CCN(CC(=O)Nc2ccc(C)c(F)c2)CC1 the results were Giardia killer inactive, uPA generation inactive, ATXN2 expr inh inactive, ATXN viability inactive, TGFb inhibitor inactive and HepG2 tox inactive.
